Laboratory results as given in PubChem BioAssay (EPA / NIEHS).
The source holds several records for some structures; these can differ, active in one and inactive in another. Activity calls are given as the source filed them. Rule for the calls: active = hit-call score of the fitted dose curve at least 0.9, where 1 is the maximum; inactive = score below 0.9.

biological target: Myc proto-oncogene protein (Homo sapiens) (UniProt P01106); assay: ATG_Myc_CIS: Attagene CIS-FACTORIAL HepG2 Assay for human Myelocytomatosis (Myc) Proto-Oncogene Transcription Factor (AID 2282990); settings: HepG2, Attagene cis-reporter transcription factor activity; actives raise or lower the signal
Experimental: ATG_CIS is a cell-based, multiplexed-readout assay that uses HepG2, a human liver cell line, with measurements taken at 24 hours after chemical dosing in a 24-well plate.ATG_Myc_CIS is one of 52 assay component(s) measured or calculated from the ATG_CIS assay. It is designed to make measurements of mRNA induction, a form of inducible reporter, as detected with fluorescence intensity signals by Reverse transcription polymerase chain reaction (RT-PCR) and Capillary electrophoresis technology.Data from the assay component ATG_Myc_CIS was analyzed into 1 assay endpoint. This assay endpoint, ATG_Myc_CIS, was analyzed with bidirectional fitting relative to DMSO as the negative control and baseline of activity. Using a type of inducible reporter, measures of mRNA for gain or loss-of-signal activity can be used to understand the reporter gene at the transcription factor-level as they relate to the gene MYC. Furthermore, this assay endpoint can be referred to as a primary readout, because this assay has produced multiple assay endpoints where this one serves a reporter gene function. To generalize the intended target to other relatable targets, this assay endpoint is annotated to the dna binding intended target family, where the subfamily is basic helix-loop-helix leucine zipper.
Human liver HepG2 cells are transiently transfected with multiple reporter transcription units (MRTUs) in 6-well plates using FuGene 6 reagent (Roche; 3 ml FuGene/1 mg DNA). The MRTU constructs are regulated by a cis-regulating element (promoter). […] A major difference between the CIS and TRANS system is that in CIS activities of endogenous TFs are measured, whereas the TRANS assay evaluates changes in activities of exogenous, chimeric NR-Gal4 proteins. […] At the end of 24 hour incubation, total RNA was isolated using TriZol reagent (Invitrogen). The isolated RNA is then reverse-transcribed using oligo(dT) primer and Mo-MLV reverse transcriptase (Invitrogen) with DNAse I (Ambion) treatment for 30 min. The one-tenth of the produced cDNA was amplified by PCR using Taq DNA polymerase (Invitrogen) and two reporter sequence-specific primers. The PCR products were fluorescently labeled by primer extension with 6-arboxyfluorescein (6-FAM) 5'-labeled reporter sequence-specific primer (2 min at 95 C, 20 s at 68 C and 10 min at 72 C) and these products were digested with 5U of HpaI (New England Biolabs) for 2h at 37 C. The fragments were purified using Qiaquick PCR columns (Qiagen), analyzed on an ABI 3130xL genetic analyzer (Applied Biosystems) with peak positions identified by using a set of X-rhodamine (ROX)-labeled MapMarker1000 molecular weight standards (BioVentures). The raw capillary electrophoresis data was processed using Attagraph software (Attagene).

Chain of Myc proto-oncogene protein (Homo sapiens) (P01106 whole entry, looked up): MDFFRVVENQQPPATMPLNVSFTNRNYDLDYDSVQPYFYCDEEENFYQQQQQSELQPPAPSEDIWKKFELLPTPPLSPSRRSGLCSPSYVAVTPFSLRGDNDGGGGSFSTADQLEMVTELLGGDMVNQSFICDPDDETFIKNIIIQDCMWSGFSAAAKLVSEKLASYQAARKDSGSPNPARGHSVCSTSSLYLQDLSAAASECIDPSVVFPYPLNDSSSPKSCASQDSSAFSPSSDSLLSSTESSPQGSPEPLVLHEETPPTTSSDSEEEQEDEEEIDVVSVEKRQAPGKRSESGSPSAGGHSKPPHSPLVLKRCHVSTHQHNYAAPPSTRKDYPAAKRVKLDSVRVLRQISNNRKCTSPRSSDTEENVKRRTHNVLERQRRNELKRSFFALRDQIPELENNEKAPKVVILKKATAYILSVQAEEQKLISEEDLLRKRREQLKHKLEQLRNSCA

Structure (SMILES)	outcome	AC50
Oc1ccc(C(c2ccc(O)cc2)C(Cl)(Cl)Cl)cc1	inactive	
CCCCCOC(=O)COc1cc(N2C(=O)C3=C(CCCC3)C2=O)c(F)cc1Cl	inactive	
CCC(O)=C1C(=O)CC(C(=O)O)CC1=O (stereo not given)	inactive	
CCOC(=O)C(C)Oc1ccc(Oc2nc3ccc(Cl)cc3o2)cc1 (stereo not given)	inactive	
CCN(CC)C(=O)c1cccc(C)c1	inactive	
C#CCOC(=O)[C@@H](C)Oc1ccc(Oc2ncc(Cl)cc2F)cc1	inactive	
CCN(Cc1c(F)cccc1Cl)c1c([N+](=O)[O-])cc(C(F)(F)F)cc1[N+](=O)[O-]	inactive	
S=C([S-])NCCNC(=S)[S-].[Mn+2]	inactive	
N[C@@H](Cc1cc(I)c(Oc2ccc(O)c(I)c2)c(I)c1)C(=O)O	inactive	
CCCCC(CC)COC(=O)c1ccccc1C(=O)O (stereo not given)	inactive	
CCCCOC(=O)C(C)Oc1ccc(Oc2ccc(C(F)(F)F)cn2)cc1 (stereo not given)	inactive	
Cc1nn(C)c(Oc2ccccc2)c1C=NOCc1ccc(C(=O)OC(C)(C)C)cc1	inactive	
CCNc1nc(N)nc(Cl)n1	inactive	
CC(C)(c1ccc(O)cc1)c1ccc(O)cc1	inactive	2.29 µM (active)
CCCOC(=O)NCCCN(C)C	inactive	
CCSC(=O)N(CC(C)C)CC(C)C	inactive	
N#CSCSc1nc2ccccc2s1	inactive	
CCOC(=O)[C@H](C)Oc1ccc(Oc2nc3ccc(Cl)cc3o2)cc1	inactive	
CCCOC(=O)c1ccc(C(=O)OCCC)nc1	inactive	

Structure (SMILES)	outcome	AC50
CC(=O)S[C@@H]1CC2=CC(=O)CC[C@]2(C)[C@H]2CC[C@@]3(C)[C@@H](CC[C@@]34CCC(=O)O4)[C@H]12	inactive	7.76 µM (active)
CCOC(=O)C(C)Oc1ccc(Oc2cnc3cc(Cl)ccc3n2)cc1 (stereo not given)	inactive	
OB(O)O	inactive	
O=C(c1ccccc1)C1CCCCC1	inactive	
CCCCCCC(C)OC(=O)COc1nc(F)c(Cl)c(N)c1Cl (stereo not given)	inactive	
COC(=O)CSc1cc(N=c2sc(=O)n3n2CCCC3)c(F)cc1Cl	inactive	
COC(=O)c1cccc(C)c1S(=O)(=O)NC(=O)Nc1nc(OCC(F)(F)F)nc(N(C)C)n1	inactive	
CCCCOCCOCCOCc1cc2c(cc1CCC)OCO2	inactive	
CCOC(=O)c1ccc(O)cc1	inactive	
C#C[C@]1(O)CC[C@H]2[C@@H]3CCC4=CC(=O)CC[C@@H]4[C@H]3CC[C@@]21CC	inactive	
CSC(=O)c1cccc2nnsc12	inactive	
COC(=O)c1ccccc1C(=O)O	inactive	
CC(=O)[C@H]1CC[C@H]2[C@@H]3CCC4=CC(=O)CC[C@]4(C)[C@H]3CC[C@]12C	inactive	
C[C@]12CC[C@@H]3c4ccc(O)cc4C[C@@H](CCCCCCCCCS(=O)CCCC(F)(F)C(F)(F)F)[C@H]3[C@@H]1CC[C@@H]2O (stereo not given in full)	inactive	
CCCCOC(=O)[C@@H](C)Oc1ccc(Oc2ccc(C(F)(F)F)cn2)cc1	inactive	
CC1(C)C(C=C(Cl)Cl)C1C(=O)OCc1cccc(Oc2ccccc2)c1 (stereo not given)	inactive	
CCC(C)OC(=O)N1CCCCC1CCO (stereo not given)	inactive	
O=C(Nc1ccc([N+](=O)[O-])cc1Cl)c1cc(Cl)ccc1O	inactive	
C[C@]12C[C@H](O)[C@H]3[C@@H](CCC4=CC(=O)CC[C@@]43C)[C@@H]1CC[C@@H]2C(=O)CO	inactive	
